Measured values published in PubChem BioAssay (NCI).
About 83,000 compounds went through this panel and 20% of them were active in at least one assay; those are over-represented in the sample as a whole.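 Cells were grown in 96-well plates and exposed to the test compound at a single concentration for 48 hours; results are reported as percent growth, with values below 10 considered active.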 Values without a mark were called inactive. Active and inactive are the calls of the source.

What follows are compounds tested on MDA-MB-468 breast (assay: NCI-60 one-dose screen, 48 h (100 = growth as untreated, 0 = no growth, -100 = all killed)). Conditions: 10 µM unless noted.
`CC1=C[C@H]2c3c(c(O)c(O)c4oc5ccccc5c(=O)c34)[C@H](c3cc(O)c(O)c4oc5ccccc5c(=O)c34)[C@H]2C(C)(C)C1` gave a growth of 25.2%.
With `COc1cc(Cl)c(C)cc1NC(=O)c1cc2ccccc2cc1O` the growth was -8.5% (active).
For `N#C/C(=C\c1ccc2c(c1)OCO2)c1ccccc1`, the growth was 24.8%.
`COc1cc(Cn2c(SCCC(=O)Nc3ccc(F)cc3)nc3ccccc3c2=O)cc(OC)c1OC` showed a growth of 88.1%.
For `O=C(C1=Cc2cc3ccccc3n2Cc2cnnn21)c1ccc(O)cc1`, the growth was 62.2%.
Work on `Nc1c2c(nc3ccc(Cl)cc13)CC(c1ccc(O)cc1)CC2=O` (centres undefined) yielded a growth of 18%.
`NC1=NC(SCc2ccccc2CCl)c2ncn(Cc3ccccc3CCl)c2N1` (centres undefined) was tested, and the growth was -33.2% (active).
With `Cn1c(-c2ccc(Br)cc2)c(O)c(=O)c2c(F)cccc21` the growth was 39.7%.
`CC[N+](C)(C)N` showed a growth of 95.9%.
For `CNC(=O)OC1C(O[C@H]2C[C@H]3[C@@H]4CC=C5C[C@@H](O)CC[C@]5(C)[C@H]4CC[C@]3(C)[C@H]2[C@H](C)C(=O)CCC(C)C)OCC(O)C1OC1OCC(O)C(O)C1OC(=O)c1ccc(OC)cc1` (some centres undefined), the growth was -0.149% (active).
Work on `O=C(/C=C/c1cccc(O)c1)c1ccccc1O` yielded a growth of 85%.
`CCOC(=O)/C=C/c1ccc(C(=O)OCC)[nH]1` showed a growth of 53.5%.
Compound `CN1CCN(CCOc2cc(OC3CCOCC3)c3c(Nc4c(Cl)ccc5c4OCO5)ncnc3c2)CC1` has a growth of 25.8%.
With `CS(=O)(=O)Nc1cc(-c2ccc3ncnc(Nc4ccc(F)c(Cl)c4)c3c2)ccc1Cl` the growth was -32% (active).
With `COc1cc(C(=O)c2ccccc2C(=O)O)c(OC)c2c1CCCC2` the growth was 94.7%.
`Cc1cccc(NC(=O)N/C(N)=N/c2nc3ccccc3s2)c1` was tested, and the growth was 17.8%.
For `CCNC(=O)CCCCC(=O)c1c(C)[nH]c(/C=C2\N=C(c3ccc[nH]3)C=C2OC)c1C`, the growth was -22.7% (active).
Work on `CN(Cc1cc(Cl)cc(Cl)c1O)Cc1cc(Cl)cc(Cl)c1O` yielded a growth of 36.5%.
Compound `NC(N)=NS(=O)(=O)c1ccc(N=Nc2c(N)nn(-c3ccc([N+](=O)[O-])cc3[N+](=O)[O-])c2N)cc1` has a growth of 106%.
`COC(=O)/C=C1\SC(=Nc2ccc(F)cc2)N(CCc2c[nH]c3ccccc23)C1=O` gave a growth of 125%.
With `O=C1c2ccccc2CCC1(Br)Br` the growth was -42.2% (active).
In the case of `COCCOCCOCc1n(Cc2ccc3ccccc3n2)c2ccccc2[n+]1Cc1ccc2ccccc2c1`, the growth was -50.1% (active).
In the case of `O=C(Nc1ccc(N2CCNCC2)cn1)c1[nH]ncc1Nc1ncnc2sc3c(c12)CCC3`, the growth was -37.9% (active).
`COc1ccc(Cn2c(SC)nc(=O)n(Cc3ccc(Cl)cc3)c2=O)cc1` gave a growth of 107%.
With `COc1ccc(-c2cc3ccc(N(C)C)cc3nc2N)c(F)c1` the growth was 4.96% (active).
With `CC[C@H]1CCC/C=C/[C@@H]2C[C@H](O)C[C@H]2[C@H](O)/C=C/C(=O)O1` the growth was -51.5% (active).
For `CC(C)c1ccc(NC(=O)Nc2ccc(NC(=O)CCCC(=O)NOCc3ccccc3)cc2)cc1`, the growth was 85%.
Compound `CCCCn1c(-c2ccc(-c3nc(-c4ccc(Cl)cc4)no3)cc2)nc(-c2ccccc2)c1-c1ccccc1` has a growth of 106%.
Work on `O=C(Oc1ccc[nH]c1=O)c1cccc(Cl)c1` yielded a growth of 89.8%.
For `CCc1n(Cc2ccc3ccccc3c2)cc[n+]1Cc1ccc2ccccc2c1`, the growth was -22.9% (active).
`O=C(CSc1nc2ccccc2c(=O)n1-c1ccc(Cl)cc1)N/N=C/c1ccc(N2CCCCC2)cc1` showed a growth of 79.5%.
`CC(=O)c1cc(O)c2ccccc2c1O` gave a growth of 63.9%.
`COc1ccc(NC(=O)CSc2nc(C)c(C(C)=O)n2-c2ccc(Cl)cc2)cc1` showed a growth of 98.8%.
In the case of `CCOC(=O)c1c(C)c2c(n1C)CSc1cc(S(=O)(=O)c3ccccc3)c(=O)[nH]c1-2`, the growth was 2.42% [100 µM] (active).
Compound `COc1ccc(C2=NN3C(C2)c2cc(Br)ccc2OC3c2ccncc2)cc1` (centres undefined) has a growth of 103%.
For `Cn1cc(-c2nc(-c3c[nH]c4ncccc34)cs2)c2cc(Cl)ccc21`, the growth was -3.54% (active).
For `COc1cc(/C=C/c2cn[nH]c2-c2ccc(C)cc2)cc(OC)c1OC`, the growth was 12.9%.
With `O=C(c1nc2ccccc2[nH]1)C1C(c2ccc([N+](=O)[O-])cc2)C2CC3CCCCC3N2[C@@]12C(=O)Nc1cc(Cl)ccc12` (some centres undefined) the growth was -1.98% (active).
Work on `c1ccc2c(c1)OC1OC2Oc2ccccc21` yielded a growth of 97.5%.
